# According to PubChem BioAssay (Tox21):
# Active and inactive are the calls of the source. The call rests on the fitted dose curve; in most records, active means well fitted curve in the direction sought with a large enough effect in the repeat runs; inconclusive means weak or mixed curves; inactive means flat fitted curve, though single readings scatter.
# Test: qHTS assay to test for compound auto fluorescence at 460 nm (blue) in HepG2 cell free culture (AID 720685)
# Details: Cell-free culture medium, blue autofluorescence 405/460 nm; series mostly up to 91.3 µM
# Description: U.S. Tox21 Program National Center for Advancing Translational Sciences [NCATS] NIH Chemical Genomics Center [NCGC] U.S. Environmental Protection Agency [EPA] National Institutes of Environmental Health Sciences [NIEHS] National Toxicology Program [NTP] U.S. Food and Drug Administration [FDA] Tox21 Assay Overview: Compound auto fluorescence often interferes with screening of the compound library against various biological targets and signaling pathways. Some of these compounds may have fluorophoric properties. Such properties may interfere with the assay outputs resulting in false positives and/or negatives. To decrease such complications and ensure the compound activities are relevant in terms of biological response, the Tox21 10K compound library was screened for auto fluorescence. From the fluorophores used as reporter signals in our screening assays, the auto fluorescence equivalencies of compounds against three fluorophores have been evaluated: Triamterene, Fluorescein and Rose Bengal sodium for blue, green and red fluorescence, respectively. The fluorescence intensities were measured using Excitation/Emission wavelengths at 405/460nm, 485/535nm and 540/590nm for blue, green and red labels, respectively. This assay includes the blue fluorescence data.
# Tox21 Assay Protocol Summary: 5 uL of culture medium (MEM containing 10% FBS) per well was dispensed into black wall/clear bottom 1536-well plates using a Multidrop Combi Dispenser (ThermoFisher Scientific, Waltham, MA). After 23 nL compound or DMSO vehicle was transferred into assay plate by a pintool work station (Kalypsys, San Diego, CA), fluorescence intensities in the assay plates were measured by an Envision (PerkinElmer, Shelton, CT) plate reader using three labels for measuring blue, green and red fluorescence at […] 460, 535 and 590nm respectively.
row,Structure (SMILES),outcome
1,CC1(C)OC[C@@H]2O[C@@]3(C(=O)O)OC(C)(C)O[C@H]3[C@@H]2O1,inactive
2,CC1(C)CC(N)CC(C)(CN)C1 (stereo not given),inactive
3,C=Cc1ccc(C)cc1,inactive
4,CCNc1ccccc1,inactive
5,CC(CCO)CC(C)(C)C (stereo not given),inactive
6,COC(=O)c1cccnc1,inactive
7,COc1ccc(C)cc1N,inactive
8,CC(O)CC(C)(C)O (stereo not given),inactive
9,C=CCc1ccc(OC)c(OC)c1,inactive
10,Nc1nc(N)nc(-c2ccccc2)n1,inactive
11,CC(C)=CCl,inactive
12,CC(=O)Oc1ccc(C)cc1,inactive
13,O=C(O)c1cc2ccccc2cc1O,inactive
14,NCCCCCCN,inactive
15,CCCCCCCC=O,inactive
16,CC(C)c1cccc(C(C)C)c1,inactive
17,CC(=O)OCCOC(C)=O,inactive
18,Cc1ccc([N+](=O)[O-])cc1S(=O)(=O)O,inactive
19,O=C(O)c1ccc(C(=O)O)c(C(=O)O)c1,inactive
20,CCCOC(=O)c1ccccc1,inactive

row,Structure (SMILES),outcome
1,CC(CCl)OP(=O)(OC(C)CCl)OC(C)CCl (stereo not given),inactive
2,C[Si]1(C)O[Si](C)(C)O[Si](C)(C)O[Si](C)(C)O1,inactive
3,O=C(O)c1ccccc1C(=O)O,inactive
4,C=C(C)[C@H]1CC=C(C)C(=O)C1,inactive
5,C[C@]12CC[C@@H]3c4ccc(O)cc4CC[C@H]3[C@@H]1C[C@@H](O)[C@@H]2O,inactive
6,O=C(O)c1ccc(S(=O)(=O)N(Cl)Cl)cc1,inactive
7,CC(C)OC(=O)COc1ccc(Cl)cc1Cl,inactive
8,CN1C(=O)CC[C@H]1c1cccnc1,inactive
9,CCCCCCCCCCCCCCCCO,inactive
10,CCNc1cccc(C)c1,inactive
11,O=C1CCCC1,inactive
12,CCc1ccccc1CC,inactive
13,O=C(O)CCCCCCCCC(=O)O,inactive
14,C[C@]12CCC(=O)C=C1CC[C@@H]1[C@@H]2[C@@H](O)C[C@@]2(C)[C@H]1CC[C@]2(O)C(=O)CO,inactive
15,CC(=O)OC1CC(C)OC(C)O1 (stereo not given),inactive
16,CCCCCC(=O)O,inactive
17,O=[N+]([O-])c1ccc2nc[nH]c2c1,inactive
18,CC(=O)OCc1ccccc1,inactive
19,CCNC(=S)NCC,inactive
20,CC(C)(C)c1cc(Cc2cc(C(C)(C)C)c(O)c(C(C)(C)C)c2)cc(C(C)(C)C)c1O,inactive
